# Reference: PubChem BioAssay
# Unmarked numbers belong to inactive results. Calls of active or inactive are those of the source. No stated cut-off is given here; in the data, active means inhibition above about 28%; inactive means the rest.
# Assay: StAR promoter reporter inhibitors, counter-screen for LRH-1 inverse agonist project, cell-based, luminescence, high throughput (AID 651611)
# Settings: StAR promoter luciferase reporter counterscreen, at 3.6 µM, active compounds read high
row,Compound,inhibition
1,CCOC(=O)CC1CCCCN1C(=O)c1cc(COc2cccc3cnccc23)on1 (stereo not given),39% (active)
2,O=C(OCC(=O)N1CCN(c2ccccc2)CC1)c1ccc2ccccc2n1,9.44%
3,Cc1no[n+]([O-])c1COc1ccc(/C=C2\NC(=S)NC2=O)cc1,-5.62%
4,CS(=O)(=O)c1ccc(-c2cc(NC=O)c3ncc(-c4ccc(F)cc4)n3c2)cc1,13.9%
5,O=C(Cn1ncc(Cl)c(Cl)c1=O)Nc1ccc2c(c1)OCO2,-10.7%
6,CCOc1ccc(NC(=O)Cn2cc(C(C)=O)c3ccccc32)cc1,22.7%
7,COc1ccccc1NC(=O)c1ccc(NC(=O)CSc2nnnn2C)cc1,4.14%
8,COc1ccc(C2=Nn3c(nnc3-c3ccccc3F)SC2)cc1OC1CCOC1 (stereo not given),56.2% (active)
9,COC(=O)c1ccc([C@H](NC(=O)c2ccco2)[C@]2(C)C[C@H]2C2CCCCC2)cc1,4.8%
10,CCCCNC(=O)COC(=O)c1c2c(nc3ccccc13)/C(=C/c1cccs1)CC2,11.2%
11,CC(=NNC(=S)N1CCN(c2ccccn2)CC1)c1nccs1,82.9% (active)
12,CCCC(=O)N1CCN(c2ccc(NC(=O)c3ccc([N+](=O)[O-])o3)cc2)CC1,-1.48%
13,Cn1c(CN2CCN(c3ccc(Cl)cc3)CC2)nc2ccccc21,5.45%
14,COc1ccc(Oc2ccc(NC(=O)c3ccccc3C)cc2)cc1,8.67%
15,Cc1cc(C)nc(SCC(=O)Nc2ccc(N3CCOCC3)c(Cl)c2)n1,-5.17%
16,O=[N+]([O-])c1cc2ncccc2c2ncccc12,42.1% (active)
17,Cc1cccc(NC(=O)CSc2nc3[nH]ncc3c(=O)[nH]2)c1C,11.6%
18,COc1ccc(CCNC(=O)CN2C(=O)NC3(CCCCC3)C2=O)cc1,11%
19,COc1cc(/C=N/n2nnnc2N)ccc1OCc1c(C)no[n+]1[O-],9.05%
20,CC(=O)C1=C(c2ccc(Br)cc2)C(=O)c2ccccc2C1=O,74.3% (active)

row,Compound,inhibition
1,CCn1c2ccccc2c2cc(C3C(C#N)=C(N)Oc4n[nH]c(COC)c43)ccc21 (stereo not given),44.9% (active)
2,COc1ccc(Br)cc1/C=C/C(=O)c1ccc(NC(C)=O)cc1,81.4% (active)
3,COc1cc2c(cc1OC)-c1c(OC)c(OC)cc3ccnc(c13)C2=O,41.2% (active)
4,COc1cc2nc(/C=C/c3cc(OC)c(OC)c(OC)c3)sc2cc1SC,35.7% (active)
5,COc1cc(/C=N/Nc2snc(SC)c2C#N)ccc1O,13.1%
6,O=C(CCl)Nc1cccc2ncccc12,55.6% (active)
7,CC1(C(=O)NCc2ccco2)Cc2c(-c3cccc(C(N)=O)c3)ccnc2O1 (stereo not given),49.6% (active)
8,CNc1c2cccc(C)c2nc2c(C(=O)NCCN(C)C)cccc12,80.3% (active)
9,COc1cc(NC(=O)CCl)ccc(=O)c1,47.9% (active)
10,CCOc1ccc(CCNC(=O)COC(=O)c2ccc(OC)c(OC)c2OC)cc1OCC,11.7%
11,O=[N+]([O-])c1ccc(N2CCCCC2)cc1N1CCOCC1,18%
12,COc1ccc(/C=C2/C(=O)OCc3cc(OC)c(OC)cc32)cc1,36.9% (active)
13,COc1cc2c(OC(C)=O)c3c(c(-c4ccc5c(c4)OCO5)c2cc1OC)C(=O)OC3,55.8% (active)
14,COc1ccc(S(=O)(=O)Nc2ccc(CC#N)cc2)cc1,-4.36%
15,Cc1cc(Br)ccc1NC(=O)CSc1nnc(CN2CCOCC2)n1C,15.4%
16,Cc1cc(C)nc(-n2nc(C)cc2Nc2ccccc2)n1,4.56%
17,CCn1nnnc1SCC(=O)N(C)C1CCS(=O)(=O)C1 (stereo not given),12.5%
18,CC(C)n1c(SCC(=O)Nc2ccc(N3CCOCC3)cc2)nnc1-c1ccco1,4.53%
19,CC(=O)Nc1sc2c(c1-c1nc3ccccc3s1)CN(C(C)C)CC2,36.6% (active)
20,COc1cccc(C(=O)COc2cccc(NC(=O)c3cccc([N+](=O)[O-])c3)c2)c1,14.4%
